Measurements published in article PMC5540273 (PLoS ONE, 2017).

Assays:
Settings in all cases: concentration: 1 μM,replicates: in singlicate; n = 1
EPHA7 = tested on: EPHA7
EPHA8 = tested on: EPHA8
EPHB1 = tested on: EPHB1
EPHB2 = tested on: EPHB2
EPHB3 = tested on: EPHB3
EPHB4 = tested on: EPHB4
EPHB6 = tested on: EPHB6
ERBB2 = tested on: ERBB2
ERBB3 = tested on: ERBB3
ERBB4 = tested on: ERBB4
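Also: KINOMEscan kinase panel screen.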

| SMILES | %Inh (EPHA7) [%] | %Inh (EPHA8) [%] | %Inh (EPHB1) [%] | %Inh (EPHB2) [%] | %Inh (EPHB3) [%] | %Inh (EPHB4) [%] | %Inh (EPHB6) [%] | %Inh (ERBB2) [%] | %Inh (ERBB3) [%] | %Inh (ERBB4) [%] |
| --- | --- | --- | --- | --- | --- | --- | --- | --- | --- | --- |
| CSc1nccc(-c2c(-c3ccc(F)cc3)ncn2CCCN2CCOCC2)n1.Cl [SB-217146] | 0 | 0 | 11 | 0 | 0 | 0 | 0 | 7 | 0 | 0 |
| COc1cc2nccc(Nc3ccc(Oc4ccccc4)cc3)c2cc1OC.Cl [GI261656] | 0 | 0 | 9 | 0 | 0 | 3 | 90.9 | 80 | 99.6 | 85 |
| Cn1ccc2ncnc(Oc3ccc(NC(=O)Nc4cccc(C(F)(F)F)c4)c(Cl)c3)c21 | 82 | 99.5 | 70 | 92.9 | 66 | 64 | 90 | 29 | 5 | 12 |
| Cn1ccc2ncnc(Oc3ccc(NC(=O)Nc4cccc(C(F)(F)F)c4)c(F)c3)c21 | 93.8 | 98.8 | 80 | 90.6 | 74 | 81 | 97.6 | 10 | 24 | 2 |
| CN(c1cccc(CNc2nc(Nc3ccc4c(c3)CC(=O)N4)ncc2C(F)(F)F)c1)S(C)(=O)=O | 33 | 0 | 20 | 14 | 1 | 5 | 56 | 26 | 0 | 6 |
| FC(F)(F)c1cc(Br)cc(Nc2nccc(-c3cnn4ncccc34)n2)c1 [GW810578] | 0 | 0 | 0 | 9 | 17 | 0 | 48 | 0 | 1 | 0 |
| O=C1NCCc2[nH]c(-c3ccncc3)cc21 | 0 | 0 | 0 | 12 | 44 | 17 | 8 | 0 | 21 | 0 |
| Nc1nccc(-c2ccc3c(N)n[nH]c3c2)n1 [GSK1034945] | 6 | 13 | 30 | 19 | 16 | 6 | 2 | 6 | 0 | 25 |
| NC(=O)c1ccc(-c2cc3ncnc(SCC(=O)O)c3s2)cc1 | 0 | 0 | 0 | 0 | 26 | 1 | 62 | 33 | 0 | 10 |
| O=C(Nc1ccc(Oc2ccc3nc(NC(=O)C4CC4)cn3n2)c(F)c1)c1cccn(-c2ccccc2)c1=O | 0 | 79 | 39 | 60 | 6 | 35 | 77 | 15 | 30 | 1 |
| Cc1ccc(Nc2ccnc(Nc3ccc4c(c3)CS(=O)(=O)C4)n2)cc1O.Cl [GW579362] | 44 | 85 | 78 | 25 | 0 | 16 | 91.7 | 17 | 34 | 69 |
| O=C(Nc1cccc(C(F)(F)F)c1)c1cccc(Oc2ccc3nccn3n2)c1 | 5 | 27 | 20 | 9 | 12 | 23 | 12 | 0 | 40 | 0 |
| Cc1ccc2c(-c3ccnc(Nc4ccc(C(F)(F)F)cc4)n3)cnn2n1 [GW819776] | 0 | 6 | 14 | 0 | 7 | 0 | 14 | 0 | 0 | 5 |
| CCNCC(Cc1ccccc1)NC(=O)c1cc(Br)c(-c2ccnc3[nH]ccc23)s1.Cl.Cl (stereo not drawn) [GSK1383280] | 9 | 26 | 7 | 0 | 17 | 0 | 0 | 3 | 0 | 22 |
| OCCn1cc(-c2cnc3nnn(Cc4ccc5ncccc5c4)c3n2)cn1 | 0 | 0 | 0 | 0 | 0 | 0 | 17 | 5 | 0 | 0 |
| COC(=O)c1cccc(NC(=O)NC2CCN(c3ccnc(Nc4cc(OC)c(OC)c(OC)c4)n3)C2)c1 (stereo not drawn) [GSK1379767] | 4 | 7 | 10 | 0 | 8 | 20 | 86 | 51 | 31 | 0 |
| C[C@@H]1CNc2c(sc3ccc4nc(-c5ccncc5)ccc4c23)C(=O)N1 | 0 | 0 | 0 | 0 | 20 | 17 | 18 | 14 | 10 | 0 |

| SMILES | %Inh (EPHA7) [%] | %Inh (EPHA8) [%] | %Inh (EPHB1) [%] | %Inh (EPHB2) [%] | %Inh (EPHB3) [%] | %Inh (EPHB4) [%] | %Inh (EPHB6) [%] | %Inh (ERBB2) [%] | %Inh (ERBB3) [%] | %Inh (ERBB4) [%] |
| --- | --- | --- | --- | --- | --- | --- | --- | --- | --- | --- |
| Cl.Nc1n[nH]c2cc(-c3ccccn3)ccc12 [GSK2189892] | 0 | 0 | 4 | 0 | 4 | 0 | 18 | 9 | 0 | 0 |
| CS(=O)c1ccc(-c2coc3ccc(-c4n[nH]c(=O)o4)cc23)cc1 (stereo not drawn) | 0 | 0 | 0 | 12 | 0 | 0 | 25 | 0 | 13 | 5 |
| O=C(Nc1n[nH]c2cc(-c3ccco3)ccc12)C1CC1 [SB-737447] | 0 | 0 | 0 | 0 | 6 | 0 | 34 | 0 | 0 | 0 |
| NC(=O)Nc1sc(-c2ccc(F)cc2)cc1C(N)=O [GW789449] | 0 | 0 | 24 | 0 | 14 | 20 | 64 | 15 | 54 | 3 |
| CC(C(=O)NC1CCN(c2ccnc(Nc3ccc(F)cc3)n2)C1)c1ccc(Cl)cc1 (stereo not drawn) [GSK1379713] | 5 | 14 | 10 | 0 | 0 | 0 | 0 | 25 | 0 | 0 |
| Cn1ccc2ncnc(Oc3ccc(NC(=O)Nc4cnn(C(C)(C)C)c4)c(Cl)c3)c21 | 27 | 41 | 15 | 50 | 29 | 15 | 48 | 31 | 9 | 12 |
| O=C(Nc1cccc(Oc2ccc3nccn3n2)c1)Nc1cccc(C(F)(F)F)c1 | 0 | 92.6 | 3 | 39 | 11 | 16 | 40 | 22 | 45 | 0 |
| N#Cc1cccc(C(=O)NC2CCN(c3ccnc(Nc4ccc(F)cc4)n3)C2)c1 (stereo not drawn) [GSK1379708] | 0 | 0 | 9 | 0 | 13 | 5 | 0 | 9 | 0 | 10 |
| CCn1c(-c2nonc2N)nc2cncc(Br)c21 [SB-738004] | 0 | 0 | 0 | 12 | 0 | 13 | 29 | 60 | 43 | 11 |
| CCOC(=O)N1CCC(n2cnc(-c3ccc(F)cc3)c2-c2ccnc(N)n2)CC1 [SB-219952] | 1 | 0 | 0 | 7 | 11 | 4 | 30 | 5 | 21 | 21 |
| COc1cc2ncn(-c3cc(OCC4CCCCC4)c(C(N)=O)s3)c2cc1OC [GSK204559] | 17 | 29 | 10 | 0 | 21 | 8 | 64 | 0 | 0 | 0 |
| Cl.Cl.NC[C@H](CC1CCCCC1)NC(=O)c1ccc(-c2ccnc3[nH]ccc23)s1 [GSK1581428] | 14 | 36 | 6 | 0 | 15 | 14 | 12 | 22 | 0 | 0 |
| CC(=O)Nc1nc2cnc(Nc3cc(NC(=O)c4cccc(CC(C)(C)C#N)c4)ccc3C)nc2s1 | 4 | 72 | 11 | 55 | 13 | 37 | 61 | 42 | 9 | 0 |
| O=C(NOCC1CC1)c1cc(Br)c(F)c(F)c1Nc1ccc(I)cc1Cl | 0 | 0 | 5 | 5 | 0 | 0 | 0 | 44 | 0 | 0 |
| CS(=O)(=O)c1cccc(CNc2nc(Nc3ccc4c(c3)[C@@H]3C[C@@H]4CNC3=O)ncc2C(F)(F)F)c1 | 63 | 0 | 40 | 19 | 5 | 16 | 72 | 15 | 0 | 20 |
| COC(=O)c1cccc(NC(=O)NC2CCN(c3ccnc(NCc4ccc(F)cc4)n3)CC2)c1 [GSK1379860] | 18 | 19 | 14 | 0 | 11 | 4 | 0 | 21 | 8 | 6 |
